In the library only some 7.9% were active in any assay of this set; here they are far more common.
KB-3-1 tox – KB-3-1 parental cell cytotoxicity; KB-3-1 viability, CellTiter-Glo ATP luminescence, 72 h; Potency, µM (titrated, usually from 46.1 µM), hits mostly cytotoxic; hit rate 1.4% among 400,000; also: % is scaled to controls: 0 for no effect and ±100 for the full control effect; nearly all actives have a fitted effect of over 60% in size
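Using CellTiter-Glo luminescence, growth of non-resistant KB-3-1 adenocarcinoma cells is assessed 72 h after pin-tool compound addition at 37 °C. Normalized responses across the concentration series yield fitted curves.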
SW480 rerep – induces DNA re-replication in SW480 colon adenocarcinoma cells. hit rate 1.8% among 340,000. AID 624297. SW480 DNA re-replication, Hoechst DNA content imaging, 48 h. Potency, µM (titrated, usually from 46.1 µM), without a hit: at the highest dose re-replication activation, most hits filed as activators; also: % of control where 0% means no effect; nearly all actives have a fitted effect of over 55% in size
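Readout is total intensity of Hoechst-stained nuclei, excited at 405 nm and collected at 500-530 nm. Compound treatment lasted 48 hr at 37 C in 5% CO2 before staining.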
MCF10A rereplic – induces DNA re-replication in MCF 10a normal breast cells; MCF 10A DNA re-replication, Hoechst nuclear intensity, 48 h; Potency, µM (series often up to 46.1 µM), for the others: at the top dose activity, positive = re-replication, actives largely listed as activators; hit rate 2.9% among 350,000; AID 624296; also: % of control where 0% means no effect; nearly all actives have a fitted effect of over 50% in size
KB-V1 MDR tox – kills drug-selected multidrug resistant KB-V1 cells; KB-V1 MDR cells viability, CellTiter-Glo, 72 h; Potency, µM (doses to about 46.1 µM), hits mostly cytotoxic; hit rate 3.4% among 400,000; also: % is scaled to controls: 0 for no effect and ±100 for the full control effect; nearly all actives have a fitted effect of over 60% in size
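Readout: CellTiter-Glo luminescence, 10 min after addition. Cells: KB-V1 MDR subline, 72 h at 37 degrees C with compound. Analysis: corrected, normalized data fitted to concentration-effect curves.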
HT1080 IDH1KD tx – toxicity to HT-1080 IDH1 knockdown cells (counter line); Potency, µM (doses to about 46.1 µM), without a hit: top-dose activity, negative = toxicity, most hits filed as cytotoxic; AID 686971; hit rate 2% among 360,000; HT-1080 IDH1 knockdown viability, ATP luminescence, 48 h;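 also: 0% = DMSO wells and -100% = cell-free medium wells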
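HT-1080-IDH1KD cells (IDH1 knocked down), 750/well in RPMI with 5% FBS, treated with compound 48 h at 37 degrees C. Viability by CellTiter-Glo luminescence, normalised to DMSO and no-cell wells; concentration-response curves classed.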
HT1080NT lethal – kills 2HG-producing HT-1080-NT fibrosarcoma cells; HT-1080-NT fibrosarcoma viability, CellTiter-Glo ATP luminescence, 48 h; AID 686970; Potency, µM (top dose mostly 46.1 µM), for inactives: top-dose activity, negative = less viability, usual class: cytotoxic; hit rate 1.6% among 360,000;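 also: NT is the 2HG producing partner of a matched IDH1 knockdown line; 0% = DMSO-treated cells and -100% = media-only wells without cells; nearly all actives have a fitted effect of over 55% in size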
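Fibrosarcoma NT cells, 750 per well in 5% FBS RPMI, were exposed to compound for 48 hours. Viability: CellTiter-Glo luminescence.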
Numbers without * were called inactive; i = inactive; ? = inconclusive; · = no result given; ! = not confirmed by another sample; [ ] = another dose, or the depositor's remark. Calls follow the shape of the dose curve; as a rule, active = well fitted curve in the direction sought with a large enough effect; inconclusive = small, poorly fitted or top-dose-only effect, or another doubt; inactive = no such curve, though single readings can be large; an effect the other way counts as inactive or inconclusive. Potency is read from the fitted curve at half-maximal effect.

SMILES | KB-3-1 tox | SW480 rerep | MCF10A rereplic | KB-V1 MDR tox | HT1080 IDH1KD tx | HT1080NT lethal
Cc1ccc(C)c(NC(=O)CSc2ncc3c(n2)-c2ccccc2N(Cc2ccccc2C)S3(=O)=O)c1 | i | · | · | i | · | ·
COc1ccc(Cn2c(CCC(=O)NCc3ccc(Cl)cc3)nc3cccnc32)cc1 | i | · | · | i | · | ·
O=C(CSc1nnc2c3ccccc3c3ccccc3c2n1)Nc1ccccc1F | i | -4% | -1% | 3.7µM* | 5% | 7%
Cc1ccc(NC(=O)CN2C(=O)CCc3cc(S(=O)(=O)N4CCOCC4)ccc32)c(C)c1 | i | · | · | i | · | ·
Cc1ccc(C(=O)Nc2ccc3c(c2)OCO3)cc1NC(=O)c1ccco1 | i | i[1.84 µM] | -4% | i | -3% | -21%
CCN(CC(=O)Nc1cccc(OC)c1)C(=O)c1cccc(S(=O)(=O)N2CCc3ccccc32)c1 | ? | 1% | 16% | 18µM* | 2% | 0%
O=C(CSc1nc2c(c(=O)[nH]1)CCCC2)Nc1cccc(O)c1 | i | · | · | i | · | ·
Cc1ccc(-c2cc(-c3ccc(Cl)cc3)c(C#N)c(N)n2)o1 | i | 2.6µM* | 2.9µM* | i | -12% | 3%
Cc1nc(Cl)c(C(=O)NCc2ccccc2)c(C)c1Cl | i | -4% | 1% | i | 21% | 0%
CC(NC(=O)c1ccc(F)cc1)c1nc2ccccc2n1Cc1ccccc1F (centres undefined) | i | 26% | 1% | 2.1µM* | ? | -15%
COc1cc(NC(=O)c2cccc(C)c2)ccc1NC(=O)c1cc2ccccc2o1 | i | 15% | 2.6µM* | i | -14% | -5%
Nc1sc(-c2ccccc2)cc1-c1n[nH]c(=S)n1C1CCCCC1 | ? | 3.3µM* | 3.3µM* | i | 1.5µM* | 3.7µM*
C#CCn1c(S(=O)(=O)Cc2ccc(F)cc2)nc(-c2ccccc2)c1-c1ccccc1 | 16µM* | ? | ? | 5.2µM* | 1.4µM* | ?
O=C(CN1C(=O)CC(c2ccco2)Sc2ccccc21)Nc1ccc2c(c1)OCCO2 (centres undefined) | i | 0% | 1% | i | -21% | 1%
CC(C)Oc1cccc(C2CC(=O)Nc3cc4c(cc32)OCO4)c1 (centres undefined) | 3.7µM* | · | · | ? | · | ·
Cc1ccc(/C=N/NC(=O)c2ccc(Br)o2)s1 | i | ? | 7% | i | -5% | -6%
Cc1ccc2cc(C(c3nnnn3CC3CCCO3)N3CCc4ccccc4C3)c(=O)[nH]c2c1 (centres undefined) | i | -6% | ? | i | 0% | 1%
Cc1nc(SCC(=O)Nc2ccc3c(c2)OCCO3)c2oc3ccccc3c2n1 | i | -1% | 103% | 16µM* | -14% | 6%
CCCC1=NN(c2ccc([N+](=O)[O-])cc2)C(=O)/C1=C/N(C)C | i | -1% | 25% | i | 5% | -1%
Cc1cccc(Cn2nnc3c(=O)[nH]c(C4CCN(C(=O)c5ccc(F)cc5)CC4)nc32)c1 | i | · | · | i | · | ·
CCOC(=O)c1c(Nc2ccc(C)cc2)nnc(-c2ccccc2)c1-c1ccccc1 | i | · | · | 23µM* | · | ·
CCOC(=O)C1NN=C(C(=O)c2ccccc2)C1c1ccccc1 (centres undefined) | i | 0% | 10% | 21µM* | -6% | -6%
O=C(Nc1ccc(O)cc1)c1cc2n(n1)C(C(F)(F)F)CC(c1ccco1)N2 (centres undefined) | 10µM* | ? | ? | ? | ? | ?
O=C(/C=C/c1ccc2c(c1)OCO2)c1ccccn1 | ? | 11% | 14% | i | ? | 26µM*
O=C(c1ccccc1)c1ccc(OCCOCCN2CCN(Cc3ccccc3)CC2)cc1 | i | ? | ? | ? | ? | 18µM*
SMILES | KB-3-1 tox | SW480 rerep | MCF10A rereplic | KB-V1 MDR tox | HT1080 IDH1KD tx | HT1080NT lethal
Cc1cc(NC(=O)CSc2nc3ccccc3c(=O)n2Cc2ccc(F)cc2)no1 | i | 13% | ? | i | -21% | -26%
O=CNc1ccc2c(c1)Cc1cc([N+](=O)[O-])ccc1-2 | 2.3µM* | 3.3µM* | ? | ? | 5.2µM* | 5.8µM*
Cn1c(=O)n(Cc2ccccc2)c(=O)c2c1nc1n2CCN1Cc1ccco1 | i | ? | 0.73µM* | i | -3% | -7%
O=C(Nc1ccccn1)c1ccc(CN(c2ccccc2)S(=O)(=O)c2ccccc2)cc1 | i | 11% | ? | i | -16% | -2%
Cc1ccc(S(=O)(=O)N2CCC(C(=O)N3CCC[C@H]3C(=O)NCc3ccccc3)CC2)cc1 | i | -17% | 2% | ? | 0% | -2%
COc1ccc2nc(SCC(=O)NC(C)(C)C)[nH]c2c1 | i | ? | 8.2µM* | i | 0% | 0%
Cc1ccc(N2C(N)=C(C#N)C(c3cccs3)C3=C2CC(C)(C)CC3=O)cc1 (centres undefined) | ? | ? | 12% | 7.3µM* | -5% | 0%
CCOC(=O)c1cccc(NC(=O)c2ccc3c(c2)OCO3)c1 | ? | -4%[9.22 µM] | 9% | ? | -12% | 1%
O=c1[nH]c(COc2ccc(Cl)cc2Br)nc2ccccc12 | ? | 9% | 12% | ? | -5% | -4%
CCCCCC(=O)Nc1nc(C)c(-c2csc(Nc3ccccc3OC)n2)s1 | i | -10% | ? | i | -11% | -7%
COc1ccc(C(=O)Nc2nnc(SCc3cc(=O)c4cc(C)cc(C)c4[nH]3)s2)cc1 | i | · | · | i | · | ·
O=C(Nc1ccccc1)c1cccc(N2C(=O)C3C4C=CC(C5CC45)C3C2=O)c1 (centres undefined) | i | -1% | -29% | i | -1% | -21%
Cc1sc2ncnc(OCC(=O)c3ccc(S(=O)(=O)N4CCCC4)cc3)c2c1C | ? | 4% | 6% | 4.6µM* | -16% | 7%
Cc1ccc(C(=O)N2c3ccccc3N=C(c3ccccc3)C2C(=O)NC(C)C)cc1 (centres undefined) | ? | · | · | ? | -28% | ?
CCCCc1c(-c2ccccc2OC)ncn1CCc1ccccc1Cl | ? | · | · | 18µM* | ? | ?

Screens from PubChem.
